# MARV entry inh – Marburg virus entry inhibition; Potency, µM (series often up to 37.8 µM), usual class: inhibitors; Marburg virus pseudotyped entry inhibition, cell reporter; AID 540276; actives 1.8% (n = 300,000); calls by dose curve; tested in HEK293 cells
# HCMV antiviral – inhibitors of human cytomegalovirus; activity change, negative = inhibition, % at 57.5 µM; AID 1259415; actives 4.5% (n = 410,000); HFF cells, HCMV-luciferase reporter, 72 h; active compounds read low; in the data active = activity change below about -60%; inconclusive = no clear call, values can overlap the other calls; inactive = above about -39%
#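 Compounds were evaluated in HFFs infected with an HCMV luciferase reporter virus (MOI 1 PFU/cell). Luciferase in lysates collected 72 h post infection served as the replication measure.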
# LASV entry inh – Lassa virus entry inhibition; Lassa virus pseudotype entry inhibition, cell reporter; Potency, µM (top dose mostly 37.9 µM), hits mostly inhibitors; actives 1.2% (n = 300,000); calls by dose curve; tested in HEK293 cells; note: nearly all actives have a fitted effect of over 50% in size
# FMDV antiviral – foot and mouth disease virus antiviral activity | FMDV antiviral cell-based qHTS | Potency, µM (highest dose often 57.9 µM), hits mostly inhibitors | actives 1.2% (n = 410,000); calls by dose curve; tested in HEK293T cells; note: read-out not given here; nearly all actives have a fitted effect of over 45% in size
# VACV Venus inh – inhibitors of vaccinia virus (Venus reporter). Vaccinia virus Venus reporter expression, fluorescence. Potency, µM (highest dose often 36.5 µM), most hits filed as inhibitors. actives 0.46% (n = 330,000). AID 720580; calls by dose curve; tested in A549 cells; note: nearly all actives have a fitted effect of over 30% in size
# VACV mCherry inh – inhibitors of vaccinia virus infection (mCherry reporter signal); Vaccinia virus mCherry reporter infection, fluorescence; Potency, µM (highest dose often 36.5 µM), hits mostly inhibitors; actives 0.63% (n = 310,000); calls by dose curve; tested in A549 cells; note: nearly all actives have a fitted effect of over 35% in size
# Hits are given with their value; - = inactive; ? = inconclusive; . = no result shown; ! = a repeat was not active. Only some compounds are listed: those with a hit (about 6.5% of all), similar ones and a draw of the others.
SMILES,MARV entry inh,HCMV antiviral,LASV entry inh,FMDV antiviral,VACV Venus inh,VACV mCherry inh
COc1cc(C2c3cc4c(cc3OC(N3CCCCC3)C2C)OCO4)cc(OC)c1O (stereo not given),-,-,?,-,-,-
Cc1ccccc1N(C(=O)c1snc(C(N)=O)c1N)C(C(=O)NC1CCCCC1)c1ccc(O)cc1 (stereo not given),?,-,11µM,-,-,?
CSCc1nc2scc(-c3ccccc3)c2c(=O)[nH]1,-,-,-,-,-,-
COc1ccc(C2N3CC4(C)CN2CC(c2ccccc2)(C3)C4=O)cc1 (stereo not given),-,-,-,-,-,-
O=C(NNC(=O)c1ccccc1OCc1ccccc1)c1ccccc1O,-,-88.4,-,-,?,7.08µM
CC(=O)N1Cc2cc(C(=O)NCC(F)(F)F)nc(-c3cccc(-c4cccnc4)c3)c2[C@@H]1CCO,.,-81,.,-,-,-
CC1=NN(c2ccccc2)C(=O)/C1=C\C=C1/N(C)c2ccccc2C1(C)C,11.2µM,-,?,-,-,-
CCC(=O)Nc1ccc(N2CCN(C(=O)c3ccccc3C)CC2)cc1,-,-,-,-,.,.
C/C=C/C(=O)OCC(=O)Nc1ccc(OC)c(Cl)c1,-,-,-,-,10µM,8.9µM
COc1ccc(S(=O)(=O)N(C)c2ccc(C(=O)N3CCC(C(N)=O)CC3)cc2)cc1,-,-,-,-,-,-
CCCCN1C(=O)N(c2ccc(Br)cc2)C(=O)C1c1nnnn1-c1c(C)cccc1Cl (stereo not given),.,-,.,.,.,.
Cc1ccc2nc(SCC(=O)c3ccc4c(c3)NC(=O)CO4)[nH]c2c1,-,-,-,-,-,-
O=C(NCc1cccc(F)c1)[C@@H]1[C@@H](CO)[C@@H]2Cn3c(cccc3=O)[C@H]1N2C(=O)c1cnccn1,.,-,.,.,.,.
CCN(CC)S(=O)(=O)c1ccc(C)c(NC(=S)N2CCN(c3ccccn3)CC2)c1,?,-,10µM,-,-,-
O=C(Nc1ccc(Oc2ccc(NC(=O)Nc3ccc([N+](=O)[O-])cc3)cc2)cc1)Nc1ccc([N+](=O)[O-])cc1,-,-95.4,-,?,-,?
CN(C)c1ccc(/C=C/c2c3c(nc4ccccc24)CCCC3)cc1,.,.,.,.,-,-
Cc1c(C(=O)N(C)C2CCOC2)sc2ncnc(NCC3(c4ccccc4)CCOCC3)c12 (stereo not given),.,.,.,-,-,-
CCOC(=O)C(C)=NNC(C)=O,-,.,.,.,.,.
CCOC(=O)/C(O)=C(\C#N)c1nc2ccccc2[nH]1,-,-64,-,?,-,-
Cc1cc(Br)c(S(=O)(=O)NCc2ccncc2)cc1C,?,-82,?,-,-,?
C[C@@H](C[C@@H](O)[C@H](O)C(C)(C)O)[C@@H]1CC[C@]2(C)C3=CC[C@H]4C(C)(C)C(=O)CC[C@]4(C)[C@H]3CC[C@@]12C,-,-,-,?,11µM,?
CC1Cc2ccccc2C[N+]1(C)CC(=O)c1ccc(I)cc1 (stereo not given),.,.,.,.,-,-
COC(=O)CN(c1cc(Cl)ccc1OC)S(=O)(=O)c1ccc(C)cc1,?,?,-,-,-,-
Cc1ccc2cc(CCNC(=O)c3cccc([N+](=O)[O-])c3)c(=O)[nH]c2c1C,-,-,-,22µM,-,-
Nc1ccc(C#Cc2cncnc2Nc2ccc(OCc3cccc(F)c3)c(Cl)c2)cc1,.,.,3.1µM,.,.,.
SMILES,MARV entry inh,HCMV antiviral,LASV entry inh,FMDV antiviral,VACV Venus inh,VACV mCherry inh
CC(=O)O[C@H]1CC[C@@]2(C)C(=CC[C@H]3[C@@H]4CC[C@H](C(C)=O)[C@@]4(C)CC[C@@H]32)C1,.,-,.,?,-,-
CCC(=O)N1CC(=O)N2[C@H](C1)[C@@H](c1ccc(Br)cc1)[C@@H]2CO,.,-,.,.,.,.
Cc1ccc(NC(=O)CN2C(=O)CC(c3ccc(C)c(C)c3)=Nc3ccccc32)cc1,.,-,-,-,-,-
CCOc1ccc(NC(=O)c2nc(S(=O)(=O)Cc3ccccc3F)ncc2Cl)cc1,?,-99.9,?,25.1µM,?,?
CCO[C@H]1OC(C(=O)O)=C[C@@H](c2ccc3c(c2)OCO3)[C@@H]1CCCO,.,-101,.,-,-,-
Cc1ccc(S(=O)(=O)/N=C2\C=C(Nc3cccc(C(=O)O)c3)C(=O)c3ccccc32)c(C)c1,?,-72.6,?,?,-,-
Cc1ccc(Cl)cc1N1CCN(C(=O)COc2ccc(S(=O)(=O)NC(C)C)cc2)CC1,.,-88.6,.,?,?,?
COc1cccc(CNc2ncnc3cc(OC)c(OC)cc23)c1,?,-,-,?,?,.
CN(c1ccccc1)S(=O)(=O)c1cccc(NC(=O)CCNC(=O)c2ccc(Cl)cc2)c1,-,-,?,32µM,?,-
COc1ccccc1-c1cc(C(=O)N/N=C/c2sccc2C)c2ccccc2n1,13µM,?,?,?,-,.
C[C@H](CO)N1C[C@H](C)[C@@H](CN(C)C(=O)Nc2ccnc(N3CCOCC3)c2)OCc2cn(nn2)CCCC1=O,.,-,.,.,.,.
CS(=O)(=O)c1ccccc1NC(=O)COc1ccccc1C(=O)Nc1ccccc1,.,.,.,.,-,-
O=C(Cn1ncc(Cl)c(Cl)c1=O)N1CCOCC1,?,-99,?,-,?,?
CNc1cc(C)nc(-n2nc(C)cc2C)n1,-,?,-,-,-,.
COc1cccc(C=C2SC(=S)N(Cc3ccco3)C2=O)c1OC,.,-,.,.,.,.
O=C(NN=Cc1ccccc1O)c1cccc([N+](=O)[O-])c1,10µM,-96.5,?,-,?,1.12µM
O=C(Nc1onc2c1CCCC2)c1ccccc1,?,-,?,-,-,-
Cc1ccc(-c2noc(C(C)NS(=O)(=O)c3ccc(C)cc3)n2)cc1 (stereo not given),.,-,-,-,-,-
O=C(Nc1ccc(C(F)(F)F)cc1)N1CCN(c2ccnc3cc(Cl)ccc23)CC1,?,-72,?,?,-,-
Cc1c(C(=O)N2CCN(C(C)C)CC2)sc2ncnc(NCc3ccco3)c12,.,.,.,-,-,-
CC1=CC(O)C(O)C2(C)C1CC1OC(=O)C(O)C3C(C)C(O)C4(O)OCC13C42 (stereo not given),?,.,?,-,7.94µM,?
Cc1cc(=O)n(CC(=O)NCCC(C)C)c2c1c(C)nn2C,.,-,?,-,-,-
c1ccc(Nc2nc(-c3ccccc3)nc3ccccc23)cc1,.,-,.,-,.,.
CCOC(=O)c1ccc(N=c2sc(C(=O)OC)cc(=O)n2CCCN2CCOCC2)cc1,-,-,.,16µM,-,-
Fc1cccc(NCCc2c[nH]c3ccccc23)n1,.,-,.,-,?,-
SMILES,MARV entry inh,HCMV antiviral,LASV entry inh,FMDV antiviral,VACV Venus inh,VACV mCherry inh
Cc1ccccc1-n1c(SCc2cc(=O)n3ccccc3n2)nc2[nH]ncc2c1=O,-,-,-,-,-,?
COC(=O)c1ccc(C2NC(=S)N(c3ccccc3)C(C)=C2C(=O)Nc2ccccc2OC)cc1 (stereo not given),?,-,6.5µM,-,.,.
Cc1cc(C(=O)CSc2nnc3ccccn23)c(C)n1-c1ccccc1,0.32µM,-72,0.89µM,3.2µM,-,-
CCOc1ccc(N(CC(=O)Nc2ccccc2CC)S(=O)(=O)c2c(C)noc2C)cc1,?,-90.7,-,-,?,-
c1ccc(-n2nnnc2CN2CCOCC2)cc1,.,-68,.,-,.,.
Cc1nc(-c2ccccc2)sc1-c1nc(-c2ccncc2)ncc1S(=O)(=O)c1ccccc1,4.5µM,-82,?,?,-,-
COC(=O)C1=C(C)N(Cc2ccccc2)C(=NCc2cc(OC)c(OC)c(OC)c2)N[C@H]1c1cccc(F)c1,.,.,.,?,-,-
